Inconclusive results are not listed. Where a call stands in place of a potency, no number is given. Calls of active or inactive are those of the source. Calls follow the shape of the dose curve; as a rule, active = well fitted cell-killing curve with a large enough effect in the repeat runs; inconclusive = weak or mixed curves, or effect the other way; inactive = flat fitted curve, though single readings scatter.
assay: qHTS RealTime-Glo MT Cell Viability Assay in HEK293 cells - 24 hour (AID 1224886); details: RealTime-Glo luminescence; series mostly up to 76.8 µM; also: nearly all actives have a fitted effect of over 50% in size; as to activity change, negative = cytotoxicity: top concentration of the series differs between compounds
Description: National Center for Advancing Translational Sciences [NCATS]
NIH Chemical Genomics Center [NCGC]
U.S. Environmental Protection Agency [EPA]
National Institutes of Environmental Health Sciences [NIEHS]
National Toxicology Program [NTP]
U.S. Food and Drug Administration [FDA]
Measure of cell viability is critical in the cell-base assay. Analysis of cell viability is necessary for the characterization of cell responses to cytotoxic drugs and environmental stress. A RealTime-Glo MT Cell Viability Assay to monitor cell viability in real time of continues cell culture during 40 hours of compound treatment was used to screen Tox21 10K library compounds in Hek293 cells. The RealTime-Glo MT Cell Viability Assay is a nonlytic, homogeneous, bioluminescent method to measure cell viability in real time using a simple, plate-based method. The assay involves adding NanoLuc luciferase and a cell-permeant prosubstrate to cells in culture. Viable cells reduce the proprietary prosubstrate to generate a substrate for NanoLuc luciferase. This substrate diffuses from cells into the surrounding culture medium, where it is rapidly used by the NanoLuc Enzyme to produce a luminescent signal. The signal correlates with the number of viable cells, making the assay well suited for cytotoxicity studies.
Tox21 Assay Protocol Summary:
The mixture of Hek293 cell suspension and reagents were dispensed at 600cells/6 ul/well in 1536-well tissue culture treated black solid bottom plates using a Multidrop dispenser. After the assay plates were incubated at a 37 C/5% CO2 incubator for 5 hours, 23 nL of compounds dissolved in DMSO, positive and negative controls was transferred to the assay plate by a pintool work station. The plates were incubated at 37 C for 40 hours. The luminescence intensity were measured at 0h, 8h, 16h, 24h, 32h and 40h time points using ViewLux plate reader during compound treatment.
Potency is read from the fitted curve at half-maximal effect.

Question: With O=C(O[C@@H](C(=O)O)[C@@H](OC(=O)c1ccccc1)C(=O)O)c1ccccc1 as the compound, how does the Potency read?
Answer: Its Potency is “inactive”.

Question: Which Potency does the source give for CCCCNCCCC here?
Answer: Its Potency is “inactive”.

Question: Which Potency does the source give for CCOC(=O)C(Br)c1ccccc1 (stereo not given) here?
Answer: The Potency was “inactive”.

Question: For COC(=O)c1ccc2cc(C(=O)OC)ccc2c1, which activity change, negative = cytotoxicity is on record?
Answer: The activity change, negative = cytotoxicity was -1.22% [at 15.8 µM] (inactive).

Question: For FC(F)(F)c1ccccc1, which Potency is on record?
Answer: Its Potency is “inactive”.

Question: Which Potency does the source give for CCCc1c2oc(C(=O)O)cc(=O)c2cc2c(=O)cc(C(=O)O)n(CC)c12 here?
Answer: Its Potency is “inactive”.

Question: Which Potency does the source give for C=CCc1cc(OC)c(O)c(C(=O)NCCO)c1 here?
Answer: The Potency was “inactive”.

Question: With Cc1nc(-c2ccccn2)ncc1C(=O)Nn1cc(C)c2cc(F)ccc21 as the compound, how does the Potency read?
Answer: The Potency was 1.55 µM (active).

Question: With O=C(C(Cl)Cl)N1CCOC12CCCCC2 as the compound, how does the Potency read?
Answer: Its Potency is “inactive”.

Question: For CCCCNC(=S)NCCCC, which Potency is on record?
Answer: The Potency was “inactive”.

Question: For CCCCCCCCc1ccc(S(=O)(=O)O)cc1, which Potency is on record?
Answer: Its Potency is “inactive”.

Question: With NC(=O)NS(=O)(=O)c1ccc(Cl)cc1 as the compound, how does the Potency read?
Answer: Its Potency is “inactive”.

Question: With CC(C)OC(C)C as the compound, how does the Potency read?
Answer: Its Potency is “inactive”.

Question: With O=[N+]([O-])c1nccn1CO[C@@H](CO)[C@H](O)CO as the compound, how does the Potency read?
Answer: The Potency was “inactive”.

Question: Which Potency does the source give for Cc1cn([C@@H]2O[C@H](CO)[C@@H](O)[C@@H]2F)c(=O)[nH]c1=O here?
Answer: The Potency was “inactive”.

Question: With Cc1cc(NS(=O)(=O)c2ccc(N)cc2)nc(C)n1 as the compound, how does the Potency read?
Answer: The Potency was “inactive”.

Question: With CC(=O)N(CC(O)CN(C(C)=O)c1c(I)c(C(=O)NCC(O)CO)c(I)c(C(=O)NCC(O)CO)c1I)c1c(I)c(C(=O)NCC(O)CO)c(I)c(C(=O)NCC(O)CO)c1I (stereo not given) as the compound, how does the Potency read?
Answer: The Potency was “inactive”.

Question: For Cc1cccc(C)c1NC(=O)CN1CCCCCC1, which Potency is on record?
Answer: Its Potency is “inactive”.

Question: For Cc1ccsc1C(=CCCN1CCC[C@@H](C(=O)O)C1)c1sccc1C, which Potency is on record?
Answer: Its Potency is “inactive”.

Question: With CC(=O)O[C@H]1CC[C@@]2(C)C(=CC[C@@H]3[C@@H]2CC[C@]2(C)C(C(C)=O)=CC[C@@H]32)C1 as the compound, how does the Potency read?
Answer: The Potency was “inactive”.

Question: Which Potency does the source give for CC(C)NCC(O)COc1ccc(CCOCC2CC2)cc1 (stereo not given) here?
Answer: The Potency was “inactive”.

Question: Which Potency does the source give for CCNCCO here?
Answer: Its Potency is “inactive”.

Question: With CCc1nnc(NS(=O)(=O)c2ccc(N)cc2)s1 as the compound, how does the Potency read?
Answer: Its Potency is “inactive”.

Question: With CC(C)(CO)[C@@H](O)C(=O)NCCC(=O)O as the compound, how does the Potency read?
Answer: Its Potency is “inactive”.

Question: For FC(F)(F)C(Cl)(Cl)Cl, which Potency is on record?
Answer: The Potency was “inactive”.

Question: For O=C(CCCl)NCc1ccccc1, which Potency is on record?
Answer: Its Potency is “inactive”.

Question: For CCCCN1C[C@H](O)[C@@H](O)[C@H](O)[C@H]1CO, which Potency is on record?
Answer: The Potency was “inactive”.

Question: For CN1[C@@H]2CC[C@H]1CC(OC(=O)c1c[nH]c3ccccc13)C2 (stereo not given in full), which Potency is on record?
Answer: The Potency was “inactive”.

Question: For Oc1ccccc1F, which Potency is on record?
Answer: The Potency was “inactive”.

Question: For Cc1c[nH]c(=S)[nH]c1=O, which Potency is on record?
Answer: Its Potency is “inactive”.

Question: Which Potency does the source give for CO[Si](C)(C)OC here?
Answer: Its Potency is “inactive”.

Question: Which Potency does the source give for C=CC1CO1 (stereo not given) here?
Answer: Its Potency is “inactive”.

Question: With CCC/C=C/CO as the compound, how does the Potency read?
Answer: Its Potency is “inactive”.

Question: Which Potency does the source give for ClC(Cl)Cl here?
Answer: The Potency was “inactive”.

Question: For CC(C)CC(=O)OCc1ccccc1, which Potency is on record?
Answer: Its Potency is “inactive”.

Question: For CCCC(CCC)(C(=O)OCC)C(=O)OCC, which Potency is on record?
Answer: The Potency was “inactive”.

Question: For NC1=NCC2c3ccccc3Cc3ccccc3N12 (stereo not given), which Potency is on record?
Answer: The Potency was “inactive”.

Question: With CC/C=C\CCOC(=O)C(C)C as the compound, how does the Potency read?
Answer: The Potency was “inactive”.

Question: For CC[C@H]1CC[C@H](NCc2cc3c(cc2OC)[C@H]2C[C@H]2C(=O)N3C)[C@H](c2ccccc2)N1, which Potency is on record?
Answer: The Potency was 21.9 µM (active).

Question: For Oc1ccccc1C=NCc1ccccc1, which Potency is on record?
Answer: Its Potency is “inactive”.

Reference: PubChem BioAssay (Tox21)
